Screening results (PubChem)
ELG1 DNA repair: ELG1-dependent DNA repair inhibition | HEK293T ELG1-luciferase reporter, luminescence, 16 h; DNA damage induced by 5-fluorouridine | Potency, µM (top dose mostly 46.1 µM), for the others: at the top dose activity change, negative = inhibition, actives largely listed as inhibitors | 330,000 compounds, 2.3% hits | AID 504467; note: % is set by controls: 0 for no effect and ±100 for the full control effect; nearly all actives have a fitted effect of over 55% in size
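DMSO vehicle served as the neutral condition. Each well held 2,000 cells given 5-fluorouridine plus compound; after 16 hr at 37 °C/5% CO2, ONE-Glo was added and luciferase measured 30 min later.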
MCF10A rereplic: DNA re-replication induction in MCF 10a cells. MCF 10A DNA re-replication, Hoechst nuclear intensity, 48 h. AID 624296. 350,000 compounds, 2.9% hits. Potency, µM (top dose mostly 46.1 µM), for the others: top-dose activity, positive = re-replication, usual class: activators; note: % of control where 0% means no effect; nearly all actives have a fitted effect of over 50% in size
KB-V1 MDR tox: kills drug-selected multidrug resistant KB-V1 cells; KB-V1 MDR cells viability, CellTiter-Glo, 72 h; Potency, µM (highest dose often 46.1 µM), usual class: cytotoxic; 400,000 compounds, 3.4% hits; note: % is set by controls: 0 for no effect and ±100 for the full control effect; nearly all actives have a fitted effect of over 60% in size
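Compound-treated KB-V1 multidrug-resistant cells, 72 h, 37 degrees C; viability by CellTiter-Glo. Fitted qHTS curves give the values.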
SW480 rereplic: induces DNA re-replication in SW480 colon adenocarcinoma cells. Potency, µM (titrated, usually from 46.1 µM), without a hit: at the highest dose re-replication activation, most hits filed as activators. AID 624297. SW480 DNA re-replication, Hoechst DNA content imaging, 48 h. 340,000 compounds, 1.8% hits; note: % of control where 0% means no effect; nearly all actives have a fitted effect of over 55% in size
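250 cells/well; 23 nL cpd via pin tool; 48 hr, 37 C, 5% CO2; Hoechst 40 min; imager read of total nuclear intensity, ex 405/em 500-530 nm.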
KB-3-1 tox: KB-3-1 parental cell cytotoxicity. KB-3-1 viability, CellTiter-Glo ATP luminescence, 72 h. Potency, µM (doses to about 46.1 µM), actives largely listed as cytotoxic. 400,000 compounds, 1.4% hits. AID 1347075; note: % is set by controls: 0 for no effect and ±100 for the full control effect; nearly all actives have a fitted effect of over 60% in size
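72 h, 37 °C compound treatment of KB-3-1 parental cells; CellTiter-Glo added, 10 min, luminescence read. Data corrected against DMSO-only plates and normalized before curve fitting.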
An asterisk follows results filed as active; i = inactive; ? = inconclusive; . = no result given; [ ] = another dose, or the depositor's remark. Sampled rows, rich in hits. Any-hit rate of the full collection: about 8.1%. Calls come from the whole dose curve; as a rule, active = well fitted curve in the direction sought with a large enough effect; inconclusive = small, poorly fitted or top-dose-only effect, or another doubt; inactive = no such curve, though single readings can be large; an effect the other way counts as inactive or inconclusive. Potency is the fitted concentration of half-maximal effect.

SMILES	ELG1 DNA repair	MCF10A rereplic	KB-V1 MDR tox	SW480 rereplic	KB-3-1 tox
CC(C)c1cc(CN2C(C)COCC2C)cc(C(C)C)c1O (stereo unspecified)	.	2%	16µM*	-3%	?
COc1ccc(C(=O)C2CCCN(C(=O)c3ccccc3C(C)=O)C2)cc1F (stereo unspecified)	0%	1%	i	8%	i
O=C(COc1ccc(Cl)cc1Cl)Nc1cccc2cccnc12	.	.	i	.	i
Cc1nc(CSc2nc3[nH]ncc3c(=O)n2-c2ccccc2)cs1	-5%	-1%	i	-1%	i
CCc1ccc(-c2[nH]c3c(c2-c2c(-n4cccc4)n(C)c(=O)n(C)c2=O)c(=O)n(C)c(=O)n3C)cc1	.	.	?	.	i
COc1ccc(N(C)S(=O)(=O)c2cccc(C(=O)OCC(=O)c3c(N)n(C)c(=O)n(C)c3=O)c2)cc1	18µM*	4%	.	2%	.
CC1=C(C(=O)OC(C)C)C(c2ccc(C)o2)C(C(=O)OC(C)C)=C(C)N1	18µM*	-14%	i	0%	i
O=C(c1cc(-c2cccnc2)nc2ccc(Br)cc12)N1CCN(c2ncccn2)CC1	?	14%	?	-1%	?
COc1ccccc1/C=C/C(=O)NCCc1ccccn1	?	8%	i	-8%	i
CCC(C)c1ccccc1NC(=O)COc1ccc(-c2nnco2)cc1 (stereo unspecified)	15%	0%	i	6%	i
O=C(CSc1nnc(CNc2ccccc2)o1)N1CCCc2ccccc21	-9%	-5%	13µM*	-2%	i
CN(C)c1nc(N(C)C)nc(N(C#N)Cc2ccc(Cl)cc2)n1	7%	2%	i	2%	i
Cc1nn(-c2ccccc2)c(Cl)c1CN(C(=O)CCl)c1cccc2ccccc12	?	?	?	?	18µM*
CCCc1noc2c1/C(=N\O)CC(c1ccccc1)C2 (stereo unspecified)	?	?	i	-5%	i
Cn1cccc1Cc1nnc(SCC(=O)NC2CCCCC2)n1CCc1ccccc1	-9%	21%	i	?	i
O=C1NC(c2cccc3ccccc23)Nc2ccc(Cl)cc21 (stereo unspecified)	.	?	0.23µM*	0.73µM*	0.18µM*
CCOC(=O)C(=Cc1ccc(-n2cncn2)cc1)C(=O)OCC	18µM*	4.6µM*	i	16µM*	?
O=C(Nc1nc2ccccc2[nH]1)c1cccc(Cl)c1	?	-4%	i	-3%	i
Cc1cc(C)c2nc(NC(=O)c3ccc(OCC4CCCO4)cc3)sc2c1 (stereo unspecified)	6%	-17%	i	-53%	i
C#CCN1C(=O)S/C(=C\c2ccc(-c3ccc(C(=O)O)cc3C)o2)C1=O	?	-6%	i	20%	i
O=C(/C=C/c1ccccc1)Nc1ccc(CN2CCOCC2)cc1	?	2%	i	-7%	i
O=C(O)c1ccc(-c2ccc(/C=C3\NC(=O)N(Cc4ccc(Cl)cc4)C3=O)o2)cc1	-6%	2.1µM*	i	10µM*	i
CCOC(=O)c1c2c(n(Cc3ccccc3)c1C)C(=O)C(=O)c1ccccc1-2	.	3.3µM*	3.3µM*	4.1µM*	2.9µM*
Clc1ccc(COc2cccc(CNCc3ccncc3)c2)cc1	-19%	15%	6.5µM*	-4%	?
COc1cccc(CN(C)C(=O)CSc2nc3ccccc3[nH]2)c1OC	-29%	2%	16µM*	-3%	i
SMILES	ELG1 DNA repair	MCF10A rereplic	KB-V1 MDR tox	SW480 rereplic	KB-3-1 tox
NS(=O)(=O)c1ccc(CCNC(=O)C2CCN(S(=O)(=O)c3ccccc3)CC2)cc1	-2%	-4%	i	-13%	i
Cc1ccc(C)c(N2C(=N)S/C(=C\c3ccc(-c4ccccc4C(=O)O)o3)C2=O)c1	6%	18µM*	i	-19%	i
O=C(COc1ccc2ccccc2c1)Nc1ccc2c3c(cccc13)CC2	22%	21µM*	i	-9%	i
Cc1ccc(N=N/C(=C\O)C(=O)c2ccncc2)cc1	?	?	i	10%	i
C=CCc1c(C)nc(-c2ccccc2)nc1Nc1ccccc1O	?	23µM*	i	6%	i
COc1ccc(-c2ccc(CCC(=O)O)o2)cc1	?	?	i	?	?
O=C1NC(c2ccc(O)cc2)Nc2ccccc21 (stereo unspecified)	2%	12µM*	?	?	?
COc1ccc(OC)c(NC(=O)CN(c2ccc(C)cc2)S(=O)(=O)c2c(C)noc2C)c1	?	-3%	?	9%[9.22 µM]	?
O=C(CSc1n[nH]c(-c2ccncc2)n1)Nc1ccccc1	-3%	-11%	i	-15%	i
COCCn1c(SCC(=O)Nc2cccc(S(N)(=O)=O)c2)nc2cc(Cl)ccc2c1=O	?	?	i	?	i
C=CCN1C(=O)c2cccc3c(N4CCCCC4)ccc(c23)C1=O	1%	16µM*	i	?	i
CC(C)N(c1ccccc1)c1ccc(NC(=O)C2CCCO2)cc1 (stereo unspecified)	-3%	3%	21µM*	-3%	i
Cc1ccc(-n2nnnc2-c2cnc(-c3cccnc3)nc2C(F)(F)F)cc1	3%	6%	21µM*	0%	?
COc1ccc(OC)c(CN2CCC(CNC(=O)Nc3cccc(Cl)c3)CC2)c1	-25%	2%	?	4%	?
COc1ccc(Nc2nc3cc(C)ccc3cc2C#N)c(OC)c1	-12%	?	i	?	2.1µM*
Cc1cc2oc(=O)cc(Cn3ncc(Cl)c(Cl)c3=O)c2cc1Cl	?	7.3µM*	?	2.6µM*	13µM*
Cc1ccc(-c2nc3c4ccccc4ccn3c2CN2CCCCC2)cc1	9%	?	i	5%	i
